The whole screen tested about 370,000 compounds, of which about 6,800 (1.8%) were called active.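 How the source made its calls: active means activation above a cutoff set at the mean of all screened compounds plus 3 SD (cut at about 10% in these data); inactive means the rest.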 The list comes from a sample in which actives are over-represented; it also holds similar structures and randomly drawn compounds.
system: Nuclear hormone receptor DAF-12 (Heterodera glycines), GAL4 fusion; assay: H. glycines DAF-12 receptor agonists, primary screen, cell-based, luminescence, HEK293, GAL4 fusion, UAS-luciferase (AID 687014); details: HEK293 GAL4-hgDAF12 UAS-luciferase reporter, agonist luminescence; at 6.8 µM; hits give high values; normalized to butyrate control;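 further: 0% = DMSO wells and 100% = sodium butyrate wells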

**Q.** `CN(C)c1ccc(/C=N/NC(=O)c2ccc(Cn3cc(Br)cn3)o2)cc1` was tested. Which activation did it give?
**A.** 5.9% (inactive)

**Q.** How did the activation turn out when `COc1ccc(-c2cc3n(n2)CCc2nc4ccccc4n2-3)cc1` was run?
**A.** 1.57% (inactive)

**Q.** With `CCn1c(C)nc2cc(C(=O)NNS(=O)(=O)c3ccc(C)cc3C)ccc21` as the compound, how does the activation read?
**A.** -0.8% (inactive)

**Q.** For `NS(=O)(=O)c1ccc(CCNC(=O)CNC(=O)Cc2ccccc2)cc1`, which activation is on record?
**A.** 0.79% (inactive)

**Q.** With `Oc1cccc2cc(-c3ccncc3)cnc12` as the compound, how does the activation read?
**A.** 15.1% (active)

**Q.** Which activation does the source give for `O=C(NCCc1ccc(F)cc1)c1n[nH]c2ccccc12` here?
**A.** 4.51% (inactive)

**Q.** For `COc1cccc(C(=O)Nc2cc3c(cc2Br)OCCCO3)c1`, which activation is on record?
**A.** 13.2% (active)

**Q.** For `COc1ccccc1CCn1cnc(-c2ccccc2)c1C(C)C`, which activation is on record?
**A.** -2.29% (inactive)

**Q.** For `Cc1cccc(OCC(=O)NC2CC(C)(C)NC(C)(C)C2)c1`, which activation is on record?
**A.** 0.72% (inactive)

**Q.** `O=C(N1CCOCC1)N1CC[C@H]2[C@H](CCCN2Cc2ccc(F)cc2)C1` was tested. Which activation did it give?
**A.** -0.84% (inactive)

**Q.** With `CC(=O)OC12CCCN(C1)/C(=C/c1ccncc1)C2` (stereo unspecified) as the compound, how does the activation read?
**A.** -1.43% (inactive)

**Q.** Which activation does the source give for `CCC1CCc2c(sc(NC(C)=O)c2C#N)C1` (stereo unspecified) here?
**A.** -1.78% (inactive)

**Q.** How did the activation turn out when `O=[N+]([O-])c1cc2ccccc2nc1-c1ccccc1` was run?
**A.** 4.98% (inactive)

**Q.** How did the activation turn out when `CC(NC(=O)c1cccc2ccccc12)c1ccc2c(c1)CCCC2` (stereo unspecified) was run?
**A.** 1.33% (inactive)

**Q.** For `COc1ccc(CNC(=O)COC(=O)c2c(C)nn(-c3ccccc3)c2C)cc1OC`, which activation is on record?
**A.** -3.17% (inactive)

**Q.** For `C[C@H](C(=O)N(C)c1ccccc1)[C@@H](O)c1ccc(Cl)cc1`, which activation is on record?
**A.** 1.73% (inactive)

**Q.** For `CC(=O)c1cc(-c2ccc3ccccc3c2)c(=O)n2c1CCC2`, which activation is on record?
**A.** 0.58% (inactive)

**Q.** How did the activation turn out when `CCOc1ccc(C(=O)Nc2ccc(CN3CCOCC3)cc2)cc1Cl` was run?
**A.** -0.68% (inactive)

**Q.** How did the activation turn out when `O=C(CCc1ccccc1)Nc1ncc([N+](=O)[O-])s1` was run?
**A.** 11.2% (active)

**Q.** With `CC(=O)N1CCc2cc(S(=O)(=O)NCCC(=O)N3CCCC3)ccc21` as the compound, how does the activation read?
**A.** 0.07% (inactive)

**Q.** `Cc1ccc(C)c(CN2CCC(CNC(=O)C3CCCN(c4ncnc5c4nc4n5CCCCC4)C3)CC2)c1` (stereo unspecified) was tested. Which activation did it give?
**A.** -0.85% (inactive)

**Q.** With `COC(=O)Cc1nnn2c1[C@H](C)[C@@H](OC)c1cc(Br)ccc1-2` as the compound, how does the activation read?
**A.** 3.49% (inactive)

**Q.** How did the activation turn out when `O=c1oc2ccccc2cc1-c1cn(-c2ccccc2)c(=S)[nH]1` was run?
**A.** -16.8% (inactive)

**Q.** `O=C(NCc1ccccc1)[C@H]1CCCN1C(=O)[C@@H]1CCCN1C(=O)c1ccc(Cl)cc1Cl` was tested. Which activation did it give?
**A.** 5.91% (inactive)

**Q.** Which activation does the source give for `O=C(O)c1cccc(N=NN2CCCCCC2)c1` here?
**A.** 12.7% (active)

**Q.** How did the activation turn out when `CCOc1c(N2CCCCC2)c(=O)c1=O` was run?
**A.** -2.21% (inactive)

**Q.** With `COc1ccc(C(=O)COC(=O)CN2C(=O)C3CC=CCC3C2=O)c(OC)c1` (stereo unspecified) as the compound, how does the activation read?
**A.** -0.12% (inactive)

**Q.** `Cc1cccc(N2O[C@H]3C=CC2CCCC3)n1` was tested. Which activation did it give?
**A.** -0.73% (inactive)

**Q.** With `Nc1cccc2c1C(=O)N(Cc1nnc(-c3ccccc3Br)o1)C2=O` as the compound, how does the activation read?
**A.** -2.29% (inactive)

**Q.** With `COc1ccc(NC(=O)c2c(C)oc3c2CCCC3)cc1` as the compound, how does the activation read?
**A.** 3.38% (inactive)

**Q.** `COC(=O)c1cc2c(N)c(C(=O)c3ccc(Cl)cc3)sc2nc1C(OC)OC` was tested. Which activation did it give?
**A.** -0.74% (inactive)

**Q.** Which activation does the source give for `N#Cc1c(NC(=O)C2CCCO2)sc2c1CCCCC2` (stereo unspecified) here?
**A.** 15.3% (active)

**Q.** For `CC(c1ccc(N)cc1)c1cn(C)c2ccccc12` (stereo unspecified), which activation is on record?
**A.** -1.36% (inactive)

**Q.** Which activation does the source give for `COc1ccc(-n2c(SCC(=O)Nc3ccc(C)c(Cl)c3)nc3ccccc3c2=O)cc1` here?
**A.** -4.03% (inactive)

**Q.** For `COC(=O)[C@H](C(C)C)N(CCCc1cn(Cc2ccccc2)nn1)S(=O)(=O)c1ccc(F)cc1Br`, which activation is on record?
**A.** -3.54% (inactive)

**Q.** With `Nc1ccc(C(=O)Nc2ccccc2N)cc1` as the compound, how does the activation read?
**A.** 66.9% (active)

**Q.** Which activation does the source give for `Cc1ccc(-c2nc3ccccc3[nH]2)cc1N` here?
**A.** 12.8% (active)

**Q.** With `CCCN1C(=O)c2[nH]nc(-c3ccccc3)c2C1c1ccccc1` (stereo unspecified) as the compound, how does the activation read?
**A.** -0.37% (inactive)

**Q.** Which activation does the source give for `COc1ccc(/C(N)=N/OC(=O)Cc2ccccc2)cc1` here?
**A.** 11.7% (active)

**Q.** How did the activation turn out when `COC(=O)[C@H](Cc1ccccc1)NC(=O)Nc1ccc(S(N)(=O)=O)cc1` was run?
**A.** -0.11% (inactive)

**Q.** With `CCCC(=O)NC(=S)Nc1ccc(CN2CCOCC2)cc1` as the compound, how does the activation read?
**A.** 0% (inactive)

**Q.** How did the activation turn out when `COc1ccc(N2CCN(C(=S)Nc3ccc(S(N)(=O)=O)cc3)CC2)cc1` was run?
**A.** -4.74% (inactive)

**Q.** `CC(C)(C)NS(=O)(=O)c1ccc(NC(=O)C2CCCO2)cc1` (stereo unspecified) was tested. Which activation did it give?
**A.** -2.61% (inactive)

**Q.** Which activation does the source give for `O=c1c2ccccc2nc2n1C(CSc1ccc(Cl)cc1)CN2` (stereo unspecified) here?
**A.** -1.24% (inactive)

**Q.** `COc1ccc(CCC(=O)OCC(=O)Nc2ccc(C)c(S(=O)(=O)N(C)C)c2)cc1` was tested. Which activation did it give?
**A.** -1.79% (inactive)

**Q.** With `COc1ccc(S[C@]2(C(=O)N(C)C)CC(=O)N(c3ccc(OC)cc3)[C@@H]2c2ccc(OC)cc2)cc1` as the compound, how does the activation read?
**A.** -1% (inactive)

From PubChem BioAssay AID687014 (The Scripps Research Institute Molecular Screening Center, 2013)
